# Measurements reported in PubChem BioAssay (EPA / NIEHS).
# Where “and” joins values, the source holds several entries; their conditions need not be identical. Equal entries are not always repeated. More than one record can exist for a structure, and the calls need not agree. Calls of active or inactive are those of the source. Rule for the calls: active = hit-call score of the fitted dose curve at least 0.9, where 1 is the maximum; inactive = score below 0.9.
# Test: ATG_VDRE_CIS: Attagene CIS-FACTORIAL HepG2 Assay for human Vitamin D Receptor Element (VDRE) (AID 2282968)
# Conditions: HepG2 VDRE cis-reporter transcription, actives raise or lower the signal
# Outline: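 Transfected HepG2 reporter cells, chemical treatment 24 h. RNA isolated, cDNA amplified with reporter-specific primers, products analysed by capillary electrophoresis. Endpoint fitted in both directions versus DMSO.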
SMILES,AC50,outcome
C[C@]12CCC(=O)C=C1CC[C@@H]1[C@@H]2CC[C@@]2(C)[C@H]1CC[C@]2(C)O,18.2 µM (active),inactive
Cc1ccccc1CO[C@@H]1C[C@@]2(C(C)C)CC[C@]1(C)O2,21.4 µM (active),–
CCC(C)c1cc([N+](=O)[O-])cc([N+](=O)[O-])c1O (stereo not drawn),12.6 µM (active),–
c1cc2ccc3cccc4ccc(c1)c2c34,–,inactive
Cc1ccccc1O,–,inactive
CC(C)(c1ccccc1)c1ccc(O)cc1,2.17 µM (active) and 21.3 µM (active) and 10.6 µM (active),inactive
ClC(Cl)=C(c1ccc(Cl)cc1)c1ccc(Cl)cc1,100 µM (active),inactive
CO/C=C(/C(=O)OC)c1ccccc1COc1cccc(C(F)(F)F)n1,11.9 µM (active),–
OCC(O)CO,–,inactive
Oc1c(Cl)c(Cl)c(Cl)c(Cl)c1Cl,25.5 µM (active) and 8.06 µM (active) and 8.47 µM (active),–
Clc1ccc(C(c2ccccc2Cl)C(Cl)(Cl)Cl)cc1 (stereo not drawn),3.58 µM (active) and 26.9 µM (active) and 15 µM (active),inactive
N#Cc1ccc(N(CC(N)=O)CC(F)(F)F)cc1C(F)(F)F,–,inactive
Cc1ccccc1[N+](=O)[O-],–,inactive
CCOC(=O)C(O)(c1ccc(Cl)cc1)c1ccc(Cl)cc1,11.1 µM (active),–
Sc1ccccc1,27.1 µM (active),inactive
Clc1ccc(Cl)cc1,–,inactive
CN(C)CCO,–,inactive
Cc1cc(-c2ccc(N)c(C)c2)ccc1N,–,inactive
